Active and inactive are the calls of the source. Calls come from the whole dose curve; as a rule, active = well fitted curve in the direction sought with a large enough effect in the repeat runs; inconclusive = weak or mixed curves; inactive = flat fitted curve, though single readings scatter.

This assay can be described thus: qHTS assay to test for compound auto fluorescence at 460 nm (blue) in HepG2 cell free culture (AID 720685). Conditions: Cell-free culture medium, blue autofluorescence 405/460 nm; series mostly up to 46 µM. From the text: U.S. Tox21 Program National Center for Advancing Translational Sciences [NCATS] NIH Chemical Genomics Center [NCGC] U.S. Environmental Protection Agency [EPA] National Institutes of Environmental Health Sciences [NIEHS] National Toxicology Program [NTP] U.S. Food and Drug Administration [FDA] Tox21 Assay Overview: Compound auto fluorescence often interferes with screening of the compound library against various biological targets and signaling pathways. Some of these compounds may have fluorophoric properties. Such properties may interfere with the assay outputs resulting in false positives and/or negatives. To decrease such complications and ensure the compound activities are relevant in terms of biological response, the Tox21 10K compound library was screened for auto fluorescence. From the fluorophores used as reporter signals in our screening assays, the auto fluorescence equivalencies of compounds against three fluorophores have been evaluated: Triamterene, Fluorescein and Rose Bengal sodium for blue, green and red fluorescence, respectively. The fluorescence intensities were measured using Excitation/Emission wavelengths at 405/460nm, 485/535nm and 540/590nm for blue, green and red labels, respectively. This assay includes the blue fluorescence data.
Tox21 Assay Protocol Summary: 5 uL of culture medium (MEM containing 10% FBS) per well was dispensed into black wall/clear bottom 1536-well plates using a Multidrop Combi Dispenser (ThermoFisher Scientific, Waltham, MA). After 23 nL compound or DMSO vehicle was transferred into assay plate by a pintool work station (Kalypsys, San Diego, CA), fluorescence intensities in the assay plates were measured by an Envision (PerkinElmer, Shelton, CT) plate reader using three labels for measuring blue, green and red fluorescence at […] 460, 535 and 590nm respectively.
(In general: qHTS replaces the single test concentration by a dilution series.)
As for `OC[C@H]1O[C@@H](n2cnc3c2NC=NC[C@H]3O)C[C@@H]1O`, the compound was classed as inactive.

For `CC1=C(/C=C/C(C)=C/C=C/C(C)=C/C=C/C=C(C)/C=C/C=C(C)/C=C/C2=C(C)C[C@@H](O)CC2(C)C)C(C)(C)C[C@H](O)C1`, the call was inactive. With `CCC(=O)OCC(=O)[C@@]1(OC(=O)CC)[C@H](C)C[C@H]2[C@H]3[C@H]([C@@H](O)C[C@@]21C)[C@@]1(C)C=CC(=O)C=C1C[C@H]3Cl`, the compound was called inactive. The entry for `CC[C@@H](C(=O)[C@@H](C)[C@@H](O)[C@H](C)[C@@H]1O[C@@H]([C@@H](CC)C(=O)O)CC[C@@H]1C)[C@H]1O[C@]2(C=C[C@@H](O)[C@]3(CC[C@@](C)([C@H]4CC[C@](O)(CC)[C@H](C)O4)O3)O2)[C@H](C)C[C@@H]1C` is “inactive”. The entry for `CO/N=C(\C(=O)N[C@@H]1C(=O)N2C(C(=O)OCOC(=O)C(C)(C)C)=C(/C=C\c3scnc3C)CS[C@H]12)c1csc(N)n1` is “inactive”; for `O.O=C([O-])CC([S-])C(=O)[O-].[Au+].[Na+].[Na+]` (stereo not given) it is “inactive”; for `CN1CCN2c3ncccc3Cc3ccccc3C2C1` (stereo not given) it is “inactive”.

`N[C@H](CC(=O)O)C(=O)O`: the compound was classed as inactive.

With `CCCCC/C=C\C/C=C\C/C=C\CCCCC(=O)O`, the result was inactive. Next, `OCC(O)COc1ccc(Cl)cc1` (stereo not given): “inactive”; `CN1c2cc(O)c(N=NC(N)=O)cc2CC1S(=O)(=O)O` (stereo not given): “inactive”; `CCN(CC)CCOC(=O)c1cccnc1`: “inactive”. Next, `CC1(C)C2CC[C@]3(C)[C@H](C(=O)C=C4[C@@H]5C[C@@](C)(C(=O)O)CC[C@]5(C)CC[C@]43C)[C@@]2(C)CC[C@@H]1O[C@H]1O[C@H](C(=O)O)[C@@H](O)[C@H](O)[C@H]1O[C@@H]1O[C@H](C(=O)O)[C@@H](O)[C@H](O)[C@H]1O` (stereo not given in full): “inactive”; `OC(CN1CCCCC1)c1cc(-c2ccccc2)on1` (stereo not given): “inactive”; `CCCCC(=O)OCC(=O)[C@]1(O)Cc2c(O)c3c(c(O)c2[C@@H](O[C@H]2C[C@H](NC(=O)C(F)(F)F)[C@H](O)[C@H](C)O2)C1)C(=O)c1c(OC)cccc1C3=O`: “inactive”. As for `Cc1cc(-c2ccc(N=Nc3c(S(=O)(=O)O)cc4cc(S(=O)(=O)O)cc(N)c4c3O)c(C)c2)ccc1N=Nc1c(S(=O)(=O)O)cc2cc(S(=O)(=O)O)cc(N)c2c1O`, the call was inactive. Next, `CC(C)(C)CC(C)(C)c1cc(Cc2cc(C(C)(C)CC(C)(C)C)cc(-n3nc4ccccc4n3)c2O)c(O)c(-n2nc3ccccc3n2)c1`: “inactive”; `C[C@]12CCC(=O)C=C1CC[C@@H]1[C@@H]2[C@@H](O)C[C@@]2(C)[C@H]1CC[C@]2(O)C(=O)COP(=O)(O)O`: “inactive”; `NC(Cc1ccccc1)C(=O)O` (stereo not given): “inactive”. Regarding `C[C@]12CC[C@@H]3c4ccc(O)cc4CC[C@H]3[C@@H]1CC[C@@H]2OP(=O)(O)O`, the compound was classed as inactive. The entry for `CC(=O)Nc1c(I)c(C(=O)O)c(I)c(N(C)C(C)=O)c1I` is “inactive”. Next, `CS(=O)(=O)OCCCNCCCOS(C)(=O)=O`: “inactive”; `COc1ccc(C(=O)Nc2ccccc2CCC2CCCCN2C)cc1` (stereo not given): “inactive”; `CCC(Oc1ccccc1)C(=O)N[C@@H]1C(=O)N2[C@@H]1SC(C)(C)[C@@H]2C(=O)O` (stereo not given in full): “inactive”. The entry for `Cn1c(=O)c2c(ncn2CCOC(=O)C(C)(C)Oc2ccc(Cl)cc2)n(C)c1=O` is “inactive”.

Take `CC1(C)N=C(N)N=C(N)N1c1ccc(Cl)cc1`: the call was inactive. Next, `COc1cc(C)c(/C=C/C(C)=C/C=C/C(C)=C/C(=O)O)c(C)c1C`: “inactive”; `CO/N=C(\C(=O)N[C@@H]1C(=O)N2C(C(=O)O)=CCS[C@H]12)c1csc(N)n1`: “inactive”. With `O=P(O)(O)OC[C@H]1O[C@](O)(COP(=O)(O)O)[C@@H](O)[C@@H]1O`, the compound was classed as inactive. Turning to `C/C=C1\NC(=O)[C@H]2CSSCC/C=C/[C@H](CC(=O)N[C@H](C(C)C)C(=O)N2)OC(=O)C(C(C)C)NC1=O` (stereo not given in full), the result was inactive. Next, `C[N+]1(C)[C@@H]2CC(OC(=O)C(O)(c3cccs3)c3cccs3)C[C@H]1[C@@H]1O[C@@H]12` (stereo not given in full): “inactive”; `CC(/C=C/C=C(\C)C(=O)O[C@@H]1O[C@H](CO[C@@H]2O[C@H](CO)[C@@H](O)[C@H](O)[C@H]2O)[C@@H](O)[C@H](O)[C@H]1O)=C\C=C\C=C(C)\C=C\C=C(/C)C(=O)O[C@@H]1O[C@H](CO[C@@H]2O[C@H](CO)[C@@H](O)[C@H](O)[C@H]2O)[C@@H](O)[C@H](O)[C@H]1O`: “inactive”. Next, `CC(C)[C@H](N)C(=O)OCC(CO)OCn1cnc2c(=O)[nH]c(N)nc21` (stereo not given in full): “inactive”. As for `OCCO[C@@H]1[C@@H](O)[C@H](O)[C@@H](CO)O[C@@H]1O`, the outcome was inactive.

In the case of `Cc1c(O)cc2c(c1C)O[C@](C)(CCC[C@H](C)CCC[C@H](C)CCCC(C)C)CC2`, the result was inactive. The entry for `N[C@@H](C(=O)N[C@@H]1C(=O)N2C(C(=O)O)=C(CSc3cn[nH]n3)CS[C@H]12)c1ccc(O)cc1` is “inactive”. The entry for `CN=C(NC)NCc1ccccc1` is “inactive”; for `CCCCCCCCCCCC(=O)OC[C@@H](O)C1OC[C@H](O)[C@H]1O` (stereo not given in full) it is “inactive”. Next, `CC[C@H]1NC(=O)[C@@H](NC(=O)c2ncccc2O)[C@@H](C)OC(=O)[C@H](c2ccccc2)NC(=O)[C@@H]2CC(=O)CCN2C(=O)[C@H](Cc2ccccc2)N(C)C(=O)[C@@H]2CCCN2C1=O`: “inactive”.

As to `CS(=O)(=O)NC(=O)CCC/C=C\C[C@H]1C(=O)C[C@@H](O)[C@@H]1/C=C/[C@H](O)COc1ccccc1`, the call was inactive.
